{
  "source": "the antibiotic and cytotoxicity screens of Wong et al. (2023)",
  "note": "Hit rate of the full screen: of about 39,000 compounds, about 3,300 (8.5%) were called active. Only a selection was taken, and actives are over-represented in it overall.",
  "data": [
    {"tested_on": "HepG2", "assay": "cytotoxicity call (relative viability < 0.9)", "conditions": "10 µM", "values": [
      {"smiles": "Cc1cc(C(=O)Nc2cccc3c2O[C@@H](CN(C)Cc2ccc4c(c2)OCO4)[C@@H](C)CN([C@@H](C)CO)C3=O)n(C)n1", "cytotoxicity call": "inactive"},
      {"smiles": "CN(C)CC(=O)N[C@H]1CC[C@@H](CC(=O)NCCN2CCCCC2)O[C@@H]1CO", "cytotoxicity call": "inactive"},
      {"smiles": "C[C@@H]1CN([C@@H](C)CO)C(=O)Cc2cc(NC(=O)Nc3cccc4ccccc34)ccc2O[C@@H]1CN(C)Cc1ccc(Oc2ccccc2)cc1", "cytotoxicity call": "inactive"},
      {"smiles": "Cc1ccc(S(=O)(=O)N(C)C[C@H]2Oc3ccc(NC(=O)Nc4ccc(C(F)(F)F)cc4)cc3C(=O)N([C@H](C)CO)C[C@@H]2C)cc1", "cytotoxicity call": "inactive"},
      {"smiles": "COCC#Cc1ccc2c(c1)O[C@H](CN(C)S(=O)(=O)c1cccc(OC)c1)[C@@H](C)CN([C@@H](C)CO)S2(=O)=O", "cytotoxicity call": "inactive"},
      {"smiles": "Cc1noc(C)c1S(=O)(=O)Nc1ccc2c(c1)C(=O)N([C@H](C)CO)C[C@@H](C)[C@H](CN(C)Cc1ccc(-c3ccccc3)cc1)O2", "cytotoxicity call": "inactive"},
      {"smiles": "C[C@@H]1CN([C@@H](C)CO)S(=O)(=O)c2ccc(C#Cc3ccncc3)cc2O[C@@H]1CN(C)C(=O)c1ccncc1", "cytotoxicity call": "inactive"},
      {"smiles": "C[C@@H]1O[C@@H](O[C@H]2[C@H](O[C@H]3[C@H](O)[C@@H](O[C@@H]4O[C@H](CO)[C@@H](O[C@@H]5O[C@H](CO)[C@H](O)[C@H]5O)[C@H](O)[C@H]4O)[C@H](O[C@H]4CC[C@]5(C)[C@H]6CC[C@]78OC[C@@]9(CCC(C)(C)C[C@@H]97)[C@H](O)C[C@@]8(C)[C@]6(C)CC[C@H]5C4(C)C)O[C@@H]3C(=O)O)O[C@H](CO)[C@H](O)[C@@H]2O)[C@H](O)[C@H](O)[C@H]1O", "cytotoxicity call": "inactive"},
      {"smiles": "C[C@@H]1CCCCO[C@@H](CN(C)C(=O)Nc2cccc3ccccc23)[C@@H](C)CN([C@H](C)CO)C(=O)c2cc(NC(=O)Nc3ccc(C(F)(F)F)cc3)ccc2O1", "cytotoxicity call": "inactive"},
      {"smiles": "Cc1cc(C(C)(C)CC(C)(C)C)ccc1OCCOCC[N+](C)(C)Cc1ccccc1.[Cl-]", "cytotoxicity call": "active"},
      {"smiles": "Cc1csc(-c2nnc(Nc3ccc(Oc4ncccc4-c4ccnc(N)n4)cc3)c3ccccc23)c1", "cytotoxicity call": "active"},
      {"smiles": "COc1ccc(CN(C)C[C@H]2OCCCC[C@H](C)Oc3ccc(NS(=O)(=O)c4ccc(F)cc4)cc3C(=O)N([C@H](C)CO)C[C@H]2C)cc1", "cytotoxicity call": "inactive"},
      {"smiles": "O=C(C[C@@H]1CC[C@@H]2[C@H](COC[C@H](O)CN2Cc2cccc(C(F)(F)F)c2)O1)NCCc1ccncc1", "cytotoxicity call": "inactive"},
      {"smiles": "COc1cccc(S(=O)(=O)N2C[C@H](O)COC[C@H]3O[C@@H](CC(=O)N4CCN(c5ccccc5)CC4)CC[C@@H]32)c1", "cytotoxicity call": "inactive"},
      {"smiles": "C[C@H](CO)N1C[C@H](C)[C@H](CN(C)CC2CCCCC2)Oc2ccc(NC(=O)Nc3ccc(C(F)(F)F)cc3)cc2CC1=O", "cytotoxicity call": "active"},
      {"smiles": "C[C@@H]1CN([C@@H](C)CO)C(=O)Cc2cc(NS(=O)(=O)c3ccc(F)cc3)ccc2O[C@@H]1CN(C)S(=O)(=O)c1cn(C)cn1", "cytotoxicity call": "inactive"},
      {"smiles": "Cc1noc(C)c1S(=O)(=O)Nc1ccc2c(c1)C(=O)N([C@H](C)CO)C[C@H](C)[C@@H](CN(C)Cc1ccc(C(F)(F)F)cc1)OCCCC[C@H](C)O2", "cytotoxicity call": "inactive"},
      {"smiles": "C[C@@H]1CCCCO[C@H](CN(C)S(=O)(=O)c2cccs2)[C@H](C)CN([C@@H](C)CO)C(=O)c2cc(NC(=O)CCC(F)(F)F)ccc2O1", "cytotoxicity call": "inactive"},
      {"smiles": "C[C@H](CO)N1C[C@H](C)[C@H](CN(C)Cc2ccccc2)OCCCC[C@H](C)Oc2ccc(NS(=O)(=O)c3ccc(F)cc3)cc2C1=O", "cytotoxicity call": "inactive"},
      {"smiles": "Nc1nccs1", "cytotoxicity call": "inactive"},
      {"smiles": "C[C@H]1CN([C@@H](C)CO)C(=O)c2cc(NC(=O)Cc3cn(C)c4ccccc34)ccc2O[C@H]1CN(C)Cc1ccc(-c2ccccc2)cc1", "cytotoxicity call": "inactive"},
      {"smiles": "Cc1noc(C)c1NC(=O)N(C)C[C@@H]1Oc2ccc(NC(=O)c3ccncc3)cc2C(=O)N([C@H](C)CO)C[C@H]1C", "cytotoxicity call": "inactive"},
      {"smiles": "Cc1ccc(S(=O)(=O)N(C)C[C@H]2OCCCC[C@H](C)Oc3ccc(NC(=O)c4ccccc4)cc3C(=O)N([C@@H](C)CO)C[C@H]2C)cc1", "cytotoxicity call": "inactive"},
      {"smiles": "O=C(O)[C@H]1Cc2ccccc2CN1", "cytotoxicity call": "inactive"},
      {"smiles": "C[C@H]1CN([C@@H](C)CO)C(=O)Cc2cc(NS(=O)(=O)c3ccc(Cl)cc3)ccc2O[C@@H]1CN(C)Cc1ccc(-c2ccccc2)cc1", "cytotoxicity call": "inactive"},
      {"smiles": "C[C@H](CO)N1C[C@H](C)[C@H](CN(C)Cc2ccc(Oc3ccccc3)cc2)Oc2ccc(NC(=O)C3CC3)cc2C1=O", "cytotoxicity call": "inactive"},
      {"smiles": "C[C@@H]1CN([C@@H](C)CO)C(=O)c2cccc(NS(C)(=O)=O)c2O[C@@H]1CN(C)C(=O)Nc1ccc(C(F)(F)F)cc1", "cytotoxicity call": "inactive"},
      {"smiles": "C[C@H](CO)N1C[C@H](C)[C@H](CN(C)Cc2ccc(C(F)(F)F)cc2)OCCCC[C@H](C)Oc2ccc(NC(=O)c3ccccc3)cc2C1=O", "cytotoxicity call": "inactive"},
      {"smiles": "Cc1ccc(S(=O)(=O)N(C)C[C@@H]2Oc3ccc(NC(=O)CCCN(C)C)cc3C(=O)N([C@@H](C)CO)C[C@H]2C)cc1", "cytotoxicity call": "inactive"},
      {"smiles": "C[C@@H]1CN([C@@H](C)CO)C(=O)c2cc(NC(=O)Nc3ccc(C(F)(F)F)cc3)ccc2O[C@@H](C)CCCCO[C@@H]1CN(C)CC1CCCCC1", "cytotoxicity call": "active"},
      {"smiles": "CO[C@@H]1CN(C)C(=O)c2cc(NC(=O)NC3CCCCC3)ccc2OC[C@@H](C)N(CCc2ccccc2)C[C@H]1C", "cytotoxicity call": "active"},
      {"smiles": "Cc1nc2ccccc2n1Cc1ccc(Cl)cc1", "cytotoxicity call": "active"},
      {"smiles": "C[C@@H]1CN([C@H](C)CO)C(=O)c2cc(Br)cnc2O[C@H]1CN(C)C(=O)Nc1ccccc1F", "cytotoxicity call": "inactive"},
      {"smiles": "Cc1noc(C)c1S(=O)(=O)N(C)C[C@H]1Oc2ccc(NC(=O)Cc3cn(C)c4ccccc34)cc2CC(=O)N([C@H](C)CO)C[C@@H]1C", "cytotoxicity call": "inactive"},
      {"smiles": "N#CC1(N[C@@H](Cc2ccccc2)c2ccccc2)CCCCCC1", "cytotoxicity call": "inactive"},
      {"smiles": "C=CCC[C@H](Cc1ccc(F)cc1)C(=O)OC[C@H](Cc1c[nH]c2ccccc12)NC(=O)[C@@H](CC=C)CC(=O)N[C@@H](CO)Cc1ccccc1", "cytotoxicity call": "active"},
      {"smiles": "Cc1ccc(S(=O)(=O)N(C)C[C@H]2Oc3ccc(N(C)C)cc3CC(=O)N([C@@H](C)CO)C[C@@H]2C)cc1", "cytotoxicity call": "inactive"},
      {"smiles": "CCCNC(=O)C[C@@H]1CC[C@H]2[C@H](COc3ccc(NC(=O)c4ccc5c(c4)OCO5)cc3C(=O)N2C)O1", "cytotoxicity call": "inactive"},
      {"smiles": "C[C@@H]1CN([C@H](C)CO)C(=O)c2cc(C#Cc3ccncc3)cnc2O[C@H]1CN(C)S(=O)(=O)c1ccccc1F", "cytotoxicity call": "inactive"}
    ]}
  ]
}
